# Screens (PubChem)
# The list is not random: actives were taken first. Their share in the collection is about 1.3%.
# LYPLA1 counter – LYPLA1 (human) inhibition in PME1 counter-screen | recombinant LYPLA1, FP-Rh probe fluorescence polarization | O75608 | inhibition, % at 5.9 µM | 320,000 tested, 0.16% active | AID 2174;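 active = inhibition above the mean of all tested compounds plus 3 SD, set per campaign, cut at about 14% in these data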;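 also: inhibitors block serine hydrolase probe labeling of LYPLA1 so polarization falls; 0% = enzyme with DMSO and 100% = wells lacking LYPLA1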
# PREPL inhibitor – inhibitors of human prolyl oligopeptidase-like enzyme PREPL | Q4J6C6 | recombinant PREPL, fluorescence polarization activity-based probe | inhibition, % at 5.96 µM | 320,000 tested, 0.68% active | AID 2751;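 also: 0% = enzyme with DMSO and 100% = wells lacking enzyme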
# Target sequence (Q4J6C6 whole entry, looked up): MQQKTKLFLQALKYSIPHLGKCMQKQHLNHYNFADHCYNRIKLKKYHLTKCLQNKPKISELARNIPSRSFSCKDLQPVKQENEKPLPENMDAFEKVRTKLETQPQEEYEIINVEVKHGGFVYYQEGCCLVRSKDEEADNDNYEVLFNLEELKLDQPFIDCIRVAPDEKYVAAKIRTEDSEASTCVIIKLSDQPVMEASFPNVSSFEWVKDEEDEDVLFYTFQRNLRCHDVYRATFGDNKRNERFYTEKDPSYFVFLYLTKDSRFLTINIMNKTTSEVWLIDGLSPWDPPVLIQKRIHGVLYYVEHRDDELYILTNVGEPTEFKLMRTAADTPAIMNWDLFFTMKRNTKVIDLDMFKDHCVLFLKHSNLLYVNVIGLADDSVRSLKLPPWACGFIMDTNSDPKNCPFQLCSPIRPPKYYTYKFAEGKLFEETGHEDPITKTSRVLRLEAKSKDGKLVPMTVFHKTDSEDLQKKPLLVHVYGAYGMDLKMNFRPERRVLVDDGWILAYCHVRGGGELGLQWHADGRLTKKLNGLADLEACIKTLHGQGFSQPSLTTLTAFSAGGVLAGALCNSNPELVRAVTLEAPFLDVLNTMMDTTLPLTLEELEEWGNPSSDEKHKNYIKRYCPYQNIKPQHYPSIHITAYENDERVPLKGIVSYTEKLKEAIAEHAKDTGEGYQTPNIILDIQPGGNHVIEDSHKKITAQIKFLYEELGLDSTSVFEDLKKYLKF
# LYPLA2 counter – blocks human lysophospholipase 2, a PME1 counter-screen. inhibition, % at 5.9 µM. recombinant LYPLA2, FP-Rh probe fluorescence polarization. O95372. 320,000 tested, 0.38% active;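 active = inhibition above the screen-wide mean plus 3 SD, limit set per campaign, cut at about 26% in these data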;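 also: 0% = LYPLA2 with DMSO and 100% = wells lacking LYPLA2 enzyme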
# ZTA counter – blocks Epstein-Barr virus ZTA, an EBNA-1 counter-screen; ZTA-DNA binding, fluorescence polarization; inhibition, % at 11 µM; 320,000 tested, 0.15% active; in the data active = inhibition above about 33%
# EBNA-1 inh – blocks EBNA-1 binding to DNA; EBNA-1 DNA binding, fluorescence polarization; inhibition, % at 14.8 µM; 300,000 tested, 0.34% active; AID 1950; in the data active = inhibition above about 28%
# PREPL inh cf – confirmation of human PREPL enzyme inhibitors; AID 2803; shares compounds with PREPL inhibitor; inhibition, % at 5.96 µM; recombinant PREPL, fluorescence polarization activity probe; 2,000 tested, 67% active;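 also: 0% = protein with DMSO and 100% = wells lacking protein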
# The depositor's hits bear a star; nt = no result shown. Rule as the data show it, unless noted: active = inhibition above about 43%; inactive = the rest.
SMILES,LYPLA1 counter,PREPL inhibitor,LYPLA2 counter,ZTA counter,EBNA-1 inh,PREPL inh cf
COc1cc(C#N)ccc1OCC(=O)NCCC1=CCCCC1,-2,-1,6,7,nt,nt
CN(C)c1ccc(NC(=O)c2cccc(C(=O)Nc3ccc(N(C)C)cc3)n2)cc1,7,72*,2,-6,10,70*
CN1c2ccsc2/C(=N/Nc2ccccc2)CS1(=O)=O,-3,48*,3,-16,-7,27
C=CCC[C@@H](Cc1ccc(F)cc1)C(=O)OC[C@@H]1CCCN1C(=O)[C@H](CC=C)CC(=O)N[C@H](CO)Cc1ccccc1,nt,44*,nt,nt,nt,27
Cc1ccc2nc3c(cc(C(=O)NC4CCS(=O)(=O)C4)n3Cc3ccccc3)c(=O)n2c1 (stereo not drawn),-2,-4,0,6,11,nt
O=C(Nc1ccc(C(=O)N2CCN(c3ccc(F)cc3)CC2)cc1)C1=CSCCO1,1,12,20,-6,6,nt
COc1ccc(/C=C2\SC(=S)N(CCCC(=O)Nc3cccc(C(=O)O)c3)C2=O)cc1OC,-5,8,5,3,9,nt
CCCCCC(=O)N/N=C/c1ccc([N+](=O)[O-])o1,-1,6,0,6,-11,nt
Cc1cc(/C=C(/C#N)c2nc3ccccc3[nH]2)c(C)n1-c1cccc([N+](=O)[O-])c1,-22,44*,-16,-8,-17,39
Cc1cccc(OC(C)C(=O)Nc2ccc(N3CCCCC3)cc2)c1 (stereo not drawn),4,44*,4,2,1,44*
CCN1c2ccccc2N(C)C1(C)c1ccccc1 (stereo not drawn),-2,79*,5,10,17,27
C#CCOCCOCCOCCNc1nc(N2CCN(C(=O)[C@H]([C@@H](C)CC)n3cc([C@@H](N)Cc4ccc(O)cc4)nn3)CC2)nc(N2CCN(C(=O)[C@H](Cc3cc4ccccc4[nH]3)n3cc([C@@H](N)CC(C)C)nn3)CC2)n1,2,58*,5,-2,-4,59*
Cc1cc(C)c(C)c(S(=O)(=O)NCCCN2CCCC2=O)c1C,-2,7,5,-3,10,nt
CCc1ccc(CNc2ccc3c(c2)ncn3C(C)(C)C)cc1,-1,48*,-2,2,-6,50*
CCOC(=O)c1sc2cc([N+](=O)[O-])cc(SCCO)c2c1N,1,10,2,-28,-11,nt
CN(Cc1ccco1)c1ncnc2ccc(-c3ccccc3Cl)cc12,-4,45*,-4,9,nt,20
COc1ccc(N2CCN(CCCNC(=O)CCCn3c(=O)[nH]c4ccsc4c3=O)CC2)cc1,0,20,5,2,-1,nt
COc1cccc(C(=O)Nc2nnc(S(=O)(=O)N(C)Cc3ccc(F)cc3)s2)c1,-2,-9,-9,12,-1,nt
CCc1nc2ccc(C(=O)NCCc3ccccc3OC)cc2nc1CC,1,12,-2,-7,8,nt
Cc1ccc(NC(=O)CCNC(=O)c2ccco2)cc1,0,-3,2,-17,12,nt
CC(=O)Nc1ccc(Nc2nc(-c3sc(C)nc3C)cs2)cc1,5,15,5,-5,-3,nt
O=C(C[C@@H]1C/C=C\C[C@H](Cc2ccc(F)cc2)C(=O)OC[C@@H]2CCCN2C1=O)N[C@H](CO)Cc1ccccc1,nt,34,nt,nt,nt,nt
Cc1ccc(C(=O)N2CCN(c3ccc(NC(=O)c4cccnc4)cc3)CC2)cc1,0,12,17,12,7,nt
Cc1c(Cl)cccc1NC(=O)COC(=O)c1c2c(nc3ccccc13)CCN(Cc1ccccc1)C2,-19,51*,-30,7,5,46*
Nc1cc(N)cc(-c2nc3ccccc3o2)c1,2,55*,7,-2,12,34
SMILES,LYPLA1 counter,PREPL inhibitor,LYPLA2 counter,ZTA counter,EBNA-1 inh,PREPL inh cf
O=C(CN1C(=O)S/C(=C/C=C/c2ccccc2)C1=O)Nc1ccc(C(=O)O)cc1,-6,2,-12,14,4,nt
Cc1c(CN2CCN(CC(C)C)C(CCO)C2)[nH]c2ccc(Cl)cc12 (stereo not drawn),-2,46*,-2,13,-3,44*
CC(C)(C)[C@@H]1COC(=O)[C@@H](Cc2ccc(F)cc2)C/C=C\C[C@H](CC(=O)N(CCO)Cc2ccccc2)C(=O)N1,nt,56*,nt,nt,nt,46*
CC(C)n1cnc2c(N(C)c3ccccc3)nc(N(CCN(C)C)Cc3ccccc3)nc21,0,52*,4,1,2,48*
CCN(CC)CCNc1ccc(CO)c2sc3ccccc3c(=O)c12,-2,45*,-7,4,3,58*
CCN(CC)CCCC(C)NC(=O)c1c(NC(=O)c2ccccc2)sc2c1CCCC2 (stereo not drawn),-5,46*,3,-4,-1,40
